# rRNA inh HTS – reduced GFP signal of wild-type E. coli, primary screen, bacterial rRNA inhibitor project, GFP/RFP fluorescence, OD600, single point; hit rate 1.6% among 350,000; GFP signal change (wild-type ribosome), % (no concentration beside the values); E. coli WT GFP vs humanized-ribosome RFP mutants, 24 h; hits give low values; DMSO median 0, no signal -100; AID 720706, 2013;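 active = significant combined selectivity score with lowered wild-type GFP, culture density cut under 30%, mutant RFP and density less affected; inactive = any of these conditions unmet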
# LGR2 antag – inhibitors of bursicon-induced LGR2 CRE-luciferase signal, primary screen, cell-based, HEK293, CRE-luciferase reporter, bursicon stimulation | Drosophila bursicon receptor LGR2 (rickets) | bursicon-stimulated, 4 h | inhibition, % at 9.99 µM | hit rate 0.35% among 380,000;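 active = drop in luminescence signal, shown as inhibition above about 50% in the replicate tests, limit read from the data, passing the limit was not always enough; inconclusive = probably only some replicates passing the limit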;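 note: agonist challenge used bursicon conditioned medium at about half maximal strength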
# EWS-Fli block – EWS/Fli-driven NR0B1 reporter inhibitors, primary screen, A673 cells, NR0B1 luciferase, luminescence, MLPCN library; viability-normalised; inhibition, % at 12.6 µM; hit rate 0.67% among 350,000;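 active = mean inhibition of at least 50% after viability correction, with every replicate also passing that limit; inconclusive = mean reaches 50% but only one of two replicates passes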;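 note: firefly luciferase signal divided by Alamar Blue viability fluorescence both relative to DMSO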
# PAX8 inh HTS – inhibitors of PAX8-driven TPO luciferase reporter, primary screen, RMG-I cells, single concentration; SteadyGlo, 24 h; inhibition, % at 12.6 µM; hit rate 1.2% among 360,000;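 active = mean replicate inhibition at least 60% with every replicate also reaching 60%; inconclusive = only one of the two criteria is met; inactive = mean below 60% and not all replicates reaching 60%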;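 note: luciferase light reporting Pax8 driven TPO promoter activity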
# PGC1a acetyl inh – inhibitors of PGC1a acetylation signal, primary screen, cell-based, U2OS, AlphaScreen, inhibitor mode. AlphaScreen anti-acetyl-lysine; with virally co-expressed GCN5 acetyltransferase. inhibition, % at 15.6 µM. hit rate 0.17% among 350,000. AID 651687, 2012;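 active = every replicate shows inhibition of at least 40%; inconclusive = mean inhibition at least 40% but some replicate below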
# SIRT5 inh – SIRT5 desuccinylase inhibitors, primary screen, biochemical, fluorescence imaging, single point, set 5; Purified SirT5, succinyl-peptide AMC, trypsin-coupled fluorescence; inhibition, % at 15 µM; hit rate 1.1% among 330,000; AID 652115, 2013; in the data active = inhibition above about 15%; inconclusive = no clear call, values can overlap the other calls
# Target sequence (Q9NXA8 whole entry, looked up): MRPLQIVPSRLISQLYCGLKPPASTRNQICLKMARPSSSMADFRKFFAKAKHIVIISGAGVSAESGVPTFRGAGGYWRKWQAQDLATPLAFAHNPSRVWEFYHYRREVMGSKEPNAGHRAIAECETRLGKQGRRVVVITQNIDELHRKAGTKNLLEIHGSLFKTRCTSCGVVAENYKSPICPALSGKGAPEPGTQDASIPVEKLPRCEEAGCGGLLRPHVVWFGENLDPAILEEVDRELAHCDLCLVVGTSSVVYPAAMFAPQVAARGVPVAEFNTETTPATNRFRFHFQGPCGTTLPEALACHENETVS
# Numbers stand for hits; – = inactive; ? = inconclusive; · = not tested or not shown. Rows were chosen to be rich in hits. Some 3.4% of all compounds tested hit in one or more screens of this group.
SMILES,rRNA inh HTS,LGR2 antag,EWS-Fli block,PAX8 inh HTS,PGC1a acetyl inh,SIRT5 inh
O=C(Nc1ccc(F)cc1)N1CCCCN2[C@@H](CO)[C@H](c3ccc(C#Cc4ccccc4)cc3)[C@@H]2C1,–,–,60,70,–,–
COCCCNC(=O)c1ccc(CN2CCc3ccccc3C2)cc1,–,–,–,–,–,23
O=C(O)/C=C/c1cnc[nH]1,–,–,–,–,106.0,–
CC(C)NC(=O)Nc1ccc2c(c1)C(=O)N([C@H](C)CO)C[C@H](C)[C@H](CN(C)S(C)(=O)=O)OCCCC[C@H](C)O2,–,–,–,–,–,–
COc1ccc(S(=O)(=O)Nc2ccc3c(c2)C(=O)N([C@@H](C)CO)C[C@@H](C)[C@@H](CN(C)S(=O)(=O)c2ccccc2)OCCCC[C@@H](C)O3)cc1,–,–,–,–,–,19.7
Cc1ccccc1-c1ccc2c(c1)[C@@H]1C[C@H](N(C)C(=O)c3ccco3)[C@H]([C@H](C)O)CN1CC2,–,–,–,–,·,–
Cc1ccc(S(=O)(=O)Nc2ccc3c(c2)C(=O)N([C@@H](C)CO)C[C@H](C)[C@H](CN(C)S(=O)(=O)c2ccc(F)cc2)OCCCC[C@@H](C)O3)cc1,–,–,–,–,–,17.6
Cc1sc(NC(=O)c2ccco2)c(C(=O)c2ccc(Cl)cc2)c1C,–,–,–,–,·,16
COc1ccc(-c2ccc(SC)nn2)cc1,–,82.9,58.4,–,·,–
Cc1cccc(NC(=S)Nc2ccccn2)c1,–,–,–,–,–,20
N#C[C@H]1[C@@H](c2ccc(C3=CCCCC3)cc2)[C@@H](CO)N1C(=O)c1ccccn1,–,–,–,–,–,–
CC(=O)NC(=S)NNC(=O)CCc1ccccc1,-24,–,–,–,·,–
CC=Cc1ccc2n(c1=O)C[C@@H]1[C@@H](CO)[C@H](C(=O)NCc3ccccc3)[C@H]2N1C (mixture of isomers),–,–,–,·,·,·
CCCOc1ccc(-c2nnn(CC(=O)N3CCC(C)CC3)n2)cc1,·,–,·,·,–,·
CCC(=O)Nc1ccc2c(c1)OC[C@H](C)N(Cc1cccc(F)c1)C[C@@H](C)[C@H](OC)CN(C)C2=O,–,–,–,–,–,19.6
COc1ccc([Si](C)(C)[C@@H]2[C@@H](CCO)O[C@]3(C(=O)N(c4ccccc4)c4ccccc43)[C@H]2C)cc1,·,·,–,93.1,–,–
O=C(Nc1ccc(Cl)cc1)N[C@@H]1CC[C@H](CCn2cc(Cc3ccccc3)nn2)O[C@H]1CO,–,–,–,–,–,–
CO[C@@H]1CN(C)C(=O)c2ccc(NS(=O)(=O)c3ccc(C)cc3)cc2OC[C@H](C)N(C(=O)NC(C)C)C[C@@H]1C,–,–,–,·,–,·
Cc1ccc([C@H]2C[C@H](O)[C@@H](n3cc(COC(=O)c4ccccc4)nn3)CN2C(=O)c2cccs2)cc1,–,–,–,–,–,16.8
CC1CC(C)CN(C(=O)COC(=O)C2CCN(S(=O)(=O)c3c(Cl)cccc3Cl)CC2)C1 (stereo not given),–,–,–,–,·,–
CCCNC(=O)N1CC2(CCN(C(=O)CN(C)C)CC2)c2c(n(C)c3cc(OC)ccc23)[C@@H]1CO,–,–,–,–,–,–
CN(c1ccccc1)S(=O)(=O)c1ccc(-c2ccccc2)cc1,-23.6,–,–,–,–,–
CN(Cc1ccc(F)cc1)C(=O)c1ccc(NS(=O)(=O)c2ccc3[nH]c(=O)[nH]c3c2)cc1,–,–,–,–,·,–
CCn1c(/C=C/c2c[nH]c3ccccc23)nc2ccccc2c1=O,–,–,–,–,·,–
O=C(/C=C/Nc1ccc(Br)cc1F)c1ccccc1,–,·,74,–,·,–
SMILES,rRNA inh HTS,LGR2 antag,EWS-Fli block,PAX8 inh HTS,PGC1a acetyl inh,SIRT5 inh
Cc1cc(C)c2nc(N3CCC(C(=O)N4CCCC4)CC3)sc2c1,-25,–,–,·,–,–
COc1ccc([Si](C)(C)[C@@H]2[C@@H](CCO)O[C@]3(C(=O)N(Cc4ccc(NC(C)=O)cc4)c4ccccc43)[C@H]2C)cc1,·,·,–,107,–,–
CO[C@@H]1CN(C)C(=O)c2ccc(NC(=O)c3ccc(F)cc3)cc2OC[C@H](C)N(C(=O)CN(C)C)C[C@H]1C,–,–,–,·,–,·
C[C@@H]1CN([C@@H](C)CO)S(=O)(=O)c2ccc(C#CC3CC3)cc2O[C@H]1CN(C)CC1CCOCC1,–,–,–,·,–,–
O=C(CSc1nc2ccccc2s1)NCc1ccc2c(c1)OCO2,·,–,·,–,·,·
COc1ccc(C[C@H]2CN3C(=NC[C@@H]3Cc3ccc(O)cc3)N2C[C@H](C)NC(=O)CCC2CCCCC2)cc1,–,–,–,–,–,31
CC(C)CC#Cc1cnc2c(c1)C(=O)N([C@@H](C)CO)C[C@@H](C)[C@H](CN(C)Cc1ccccc1F)O2,–,–,–,·,–,–
CCc1cc2ccc(OC)cc2nc1SCC(=O)NNC(=O)c1ccco1,–,–,–,–,–,–
Cc1ccc(S(=O)(=O)Nc2ccc3c(c2)C(=O)N([C@@H](C)CO)C[C@@H](C)[C@@H](CN(C)C(=O)Nc2ccc(F)cc2)OCCCC[C@@H](C)O3)cc1,–,–,–,–,–,–
C[C@H](CO)N1C[C@H](C)[C@H](CN(C)Cc2ccc(C(F)(F)F)cc2)OCCCC[C@H](C)Oc2ccc(NS(=O)(=O)c3cccs3)cc2C1=O,–,–,–,·,–,–
CC(C)NC(=O)Nc1ccc2c(c1)CC(=O)N([C@@H](C)CO)C[C@@H](C)[C@H](CN(C)C(=O)NC1CCCCC1)O2,–,–,·,–,–,–
C[C@H]1CN(C)C(=O)c2cccc(N(S(C)(=O)=O)S(C)(=O)=O)c2O[C@H]1CN(C)C(=O)OC(C)(C)C,–,·,·,·,·,·
COc1ccc(NC(=O)Nc2ccc3c(c2)C(=O)N([C@@H](C)CO)C[C@@H](C)[C@@H](CN(C)Cc2ccc(C(F)(F)F)cc2)O3)cc1,–,–,–,105,–,20
CCC(=O)N(C)C[C@@H]1Oc2cc(C#CCOC)ccc2S(=O)(=O)N([C@H](C)CO)C[C@@H]1C,–,–,–,·,–,–

# Compound activity (PubChem)
